These results are taken from PubChem BioAssay.

The test system of test [1] is Wnt5a (protein binding on small-molecule microarray). As to the kind of experiment: small molecules binding Wnt5a protein – biophysical, small-molecule microarray, 635/667 nm fluorescence, primary screen (AID 1142).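 Further: fluorescence read at 667 nm with signal to noise per printed feature.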 The settings on record: 635 nm fluorescence, higher = more signal.
A short description of test [2]: ATP-based viability of Huh7 replicon cells – cell-based, CellTiter-Glo luminescence, basal, 48 h, cytotoxicity control for HCV replication inhibitor project, primary screen (AID 1143).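 Further: Huh7 hepatoma cells carrying a hepatitis C replication reporter with no stimulus; test concentration not given here.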 The settings on record: higher = more signal, called active from +8 up or from −8 down.
The nature of test [3]: Pseudomonas biofilm growth suppression – PAO1 strain, BacTiter-Glo luminescence, LB-PBS, primary screen (AID 1144). The settings on record: P. aeruginosa PAO1 biofilm, 12 h, higher = more signal.
Test [4] can be described thus: basal CRE-LacZ reporter activity in PC12 – cell-based, unstimulated, primary screen (AID 1145). The settings on record: no forskolin, luminescence, 4.5 h, higher = more signal, called active from +8 up or from −8 down.
Test [5] in a line: forskolin-driven CRE-LacZ activity in PC12 – cell-based, CRE-LacZ reporter, forskolin-stimulated, primary screen (AID 1146).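 Further: PC12 cells with 6xCRE LacZ reporter stimulated by forskolin 10 µM; beta-galactosidase reporter signal reflecting CREB driven transcription.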 The following applies: luminescence, 4.5 h, higher = more signal, called active from +8 up or from −8 down.
In test [6] the target is Streptavidin (Streptomyces avidinii) (UniProt P22629). As to the kind of experiment: compounds binding control protein streptavidin – biophysical, small-molecule microarray, 635/667 nm fluorescence, artefact control for SMM compound annotation, primary screen (AID 1147).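 Further: signal reflects streptavidin binding to arrayed compounds as a control protein.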 The following applies: higher = more signal.
Test [7] can be described thus: probe aInhba binding on compound microarray – biochemical, small-molecule microarray, 635/667 nm fluorescence, primary screen (AID 1148).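 Further: score merges 667nm spot fluorescence with signal-to-noise for antibody binding to printed compounds.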 The settings on record: higher = more signal.
Test [8] deals with Torsin-1A (Homo sapiens) (UniProt O14656). The test is described as follows: TOR1A wild-type binding on microarray – cell lysate, small-molecule microarray, lysate, 635/667 nm, primary screen (AID 1149). The following applies: COS7 hTOR1A-WT lysate, 635 nm fluorescence, higher = more signal.
Test [9] shares this target. The test is described as follows: torsin A mutant lysate binding on microarrays – cell lysate, small-molecule microarray, COS7 lysate, 635/667 nm fluorescence, primary screen (AID 1150).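 Further: score pools 667 nm emission and signal to noise measuring lysate protein binding.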 The settings on record: COS7 hTOR1A mutant lysate, 635 nm fluorescence, higher = more signal.
Test [10] concerns Sonic hedgehog protein (Shh). As to the kind of experiment: Sonic hedgehog microarray binding compounds – biochemical, small-molecule microarray, 635/667 nm fluorescence, primary screen (AID 1151).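 Further: Shh protein binding to compounds spotted on small-molecule microarray slides; score combines spot fluorescence intensity with signal-to-noise across triplicate slides.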 The settings on record: 635 nm fluorescence, higher = more signal.
Test [11] can be described thus: optical density shifts of acrAB sulA E. coli – strain DRC41, OD650, 48 h, E. coli filamentation inducer project, primary screen (AID 1152).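 Further: E. coli MC1000 strain DRC41 lacking acrAB efflux pump and sulA.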 The following applies: higher = more signal, called active from +8 up or from −8 down.
Test [12] is described as follows: probe aLefty1 binding on compound microarray – biochemical, small-molecule microarray, 635/667 nm fluorescence, primary screen (AID 1153).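 Further: score merges spot fluorescence with signal-to-noise ratio from the scanned slide images.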 The settings on record: higher = more signal.
Test [13] is described as follows: plasmodial surface anion channel blockers, osmotic lysis – cell-based, P. falciparum Indochina, OD700, 1 h, primary screen (AID 1154). The following applies: P. falciparum Indochina infected RBC osmotic lysis, higher = more signal, called active from +8 up or from −8 down.
A short description of test [14]: plasmodial surface anion channel blockers, osmotic lysis – cell-based, P. falciparum Indochina, OD700, 2 h, primary screen (AID 1155).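 Further: lysis reports solute entry through the parasite surface anion channel PSAC.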 The settings on record: P. falciparum Indochina infected erythrocytes, higher = more signal, called active from +8 up or from −8 down.
Test [15] can be described thus: changes in parasitized red cell lysis, either direction – P. falciparum Indochina, OD700, 3 h, PSAC antagonist project, primary screen (AID 1156). The settings on record: P. falciparum-infected erythrocytes, osmotic lysis, higher = more signal, called active from +8 up or from −8 down.
Test [16] is described as follows: plasmodial surface anion channel blockers, osmotic lysis – cell-based, P. falciparum Indochina, OD700, 18 h, primary screen (AID 1157). The settings on record: P. falciparum Indochina infected erythrocytes, osmotic lysis OD700, 18 h; higher = more signal, called active from +8 up or from −8 down.
The nature of test [17]: S6 kinase pathway phospho-S6 level changes – cell-based, A549, cytoblot, luminescence, serum-stimulated, primary screen (AID 1158).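 Further: serum-stimulated A549 lung adenocarcinoma cells; signal is phosphorylated S6 detected by cytoblot immunostaining with HRP secondary.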 The following applies: 5 h, higher = more signal.
Test [18] has as its target NADPH oxidase 2 (Homo sapiens) (UniProt P04839). The test is described as follows: compounds shifting NOX2 Amplex Red fluorescence – cell-based, HEK293-NOX2, PMA-stimulated, NOX inhibitor project, primary screen (AID 1159). Further: test concentration not given here. The following applies: 45 min, higher = more signal, called active from +8 up or from −8 down.
Test [19] has as its target NADPH oxidase 4 (Homo sapiens) (UniProt Q9NPH5). As to the kind of experiment: compounds shifting NOX4 Amplex Red fluorescence – cell-based, HEK293-NOX4, tetracycline-induced, NOX inhibitor project, primary screen (AID 1160). The settings on record: HEK293-NOX4, Amplex Red H2O2 fluorescence, 45 min; higher = more signal, called active from +8 up or from −8 down.
For test [20], the target named is NADPH oxidase 5 (Homo sapiens) (UniProt Q96PH1). As to the kind of experiment: compounds shifting NOX5 Amplex Red fluorescence – cell-based, HEK293-NOX5, NOX inhibitor project, primary screen (AID 1161). The following applies: HEK293-NOX5, ionomycin, 45 min, higher = more signal.

Activity calls are given as the source filed them. Unless noted, how the calls were made is not given here.

Chain of NADPH oxidase 4 (Homo sapiens) (Q9NPH5 whole entry, looked up): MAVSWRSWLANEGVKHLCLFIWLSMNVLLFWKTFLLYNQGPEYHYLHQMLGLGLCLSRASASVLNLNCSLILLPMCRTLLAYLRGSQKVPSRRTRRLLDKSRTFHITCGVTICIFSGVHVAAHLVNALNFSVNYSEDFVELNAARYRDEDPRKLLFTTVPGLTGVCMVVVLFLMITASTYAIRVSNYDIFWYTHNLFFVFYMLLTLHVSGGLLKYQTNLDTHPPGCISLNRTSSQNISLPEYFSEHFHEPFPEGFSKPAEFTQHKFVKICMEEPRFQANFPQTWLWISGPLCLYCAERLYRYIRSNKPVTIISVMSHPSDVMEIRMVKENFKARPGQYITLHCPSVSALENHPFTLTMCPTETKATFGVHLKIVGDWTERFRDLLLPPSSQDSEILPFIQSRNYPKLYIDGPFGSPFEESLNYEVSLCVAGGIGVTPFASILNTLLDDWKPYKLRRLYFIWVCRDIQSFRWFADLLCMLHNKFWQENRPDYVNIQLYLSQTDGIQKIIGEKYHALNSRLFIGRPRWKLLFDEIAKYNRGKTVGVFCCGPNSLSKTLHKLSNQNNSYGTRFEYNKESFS
Chain of NADPH oxidase 5 (Homo sapiens) (Q96PH1 whole entry, looked up): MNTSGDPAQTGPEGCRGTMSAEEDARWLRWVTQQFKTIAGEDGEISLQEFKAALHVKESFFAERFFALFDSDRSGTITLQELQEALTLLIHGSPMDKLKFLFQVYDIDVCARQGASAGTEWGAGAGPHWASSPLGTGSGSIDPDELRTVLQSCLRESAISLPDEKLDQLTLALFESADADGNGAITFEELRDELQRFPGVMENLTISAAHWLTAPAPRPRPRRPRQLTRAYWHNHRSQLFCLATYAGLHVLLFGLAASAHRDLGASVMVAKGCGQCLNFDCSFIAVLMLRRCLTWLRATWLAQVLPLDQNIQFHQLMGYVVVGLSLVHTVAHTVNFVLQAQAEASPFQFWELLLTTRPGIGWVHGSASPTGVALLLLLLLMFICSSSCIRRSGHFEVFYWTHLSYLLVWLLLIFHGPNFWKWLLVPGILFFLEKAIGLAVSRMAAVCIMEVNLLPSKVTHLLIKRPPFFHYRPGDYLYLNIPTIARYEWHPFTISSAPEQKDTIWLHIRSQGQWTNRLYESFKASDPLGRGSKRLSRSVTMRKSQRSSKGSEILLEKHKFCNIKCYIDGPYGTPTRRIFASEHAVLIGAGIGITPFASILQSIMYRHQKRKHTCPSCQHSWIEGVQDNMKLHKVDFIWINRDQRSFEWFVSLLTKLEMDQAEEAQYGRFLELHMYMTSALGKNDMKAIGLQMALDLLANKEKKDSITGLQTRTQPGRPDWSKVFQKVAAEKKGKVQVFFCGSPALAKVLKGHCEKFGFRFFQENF
Chain of Streptavidin (Streptomyces avidinii) (P22629 whole entry, looked up): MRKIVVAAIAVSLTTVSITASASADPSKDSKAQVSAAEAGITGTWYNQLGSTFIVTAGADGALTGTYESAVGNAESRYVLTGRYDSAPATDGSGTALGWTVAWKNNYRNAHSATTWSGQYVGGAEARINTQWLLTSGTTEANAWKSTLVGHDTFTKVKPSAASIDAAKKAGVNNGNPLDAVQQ
Chain of Torsin-1A (Homo sapiens) (O14656 whole entry, looked up): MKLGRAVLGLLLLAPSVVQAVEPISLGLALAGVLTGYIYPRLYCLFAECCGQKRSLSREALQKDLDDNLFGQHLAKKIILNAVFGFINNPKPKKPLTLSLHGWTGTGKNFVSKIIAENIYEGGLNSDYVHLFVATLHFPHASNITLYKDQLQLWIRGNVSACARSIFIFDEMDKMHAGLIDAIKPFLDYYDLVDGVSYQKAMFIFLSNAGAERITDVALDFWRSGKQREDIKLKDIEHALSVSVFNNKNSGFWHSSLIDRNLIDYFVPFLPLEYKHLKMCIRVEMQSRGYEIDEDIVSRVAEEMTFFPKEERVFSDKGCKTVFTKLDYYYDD
Chain of NADPH oxidase 2 (Homo sapiens) (P04839 whole entry, looked up): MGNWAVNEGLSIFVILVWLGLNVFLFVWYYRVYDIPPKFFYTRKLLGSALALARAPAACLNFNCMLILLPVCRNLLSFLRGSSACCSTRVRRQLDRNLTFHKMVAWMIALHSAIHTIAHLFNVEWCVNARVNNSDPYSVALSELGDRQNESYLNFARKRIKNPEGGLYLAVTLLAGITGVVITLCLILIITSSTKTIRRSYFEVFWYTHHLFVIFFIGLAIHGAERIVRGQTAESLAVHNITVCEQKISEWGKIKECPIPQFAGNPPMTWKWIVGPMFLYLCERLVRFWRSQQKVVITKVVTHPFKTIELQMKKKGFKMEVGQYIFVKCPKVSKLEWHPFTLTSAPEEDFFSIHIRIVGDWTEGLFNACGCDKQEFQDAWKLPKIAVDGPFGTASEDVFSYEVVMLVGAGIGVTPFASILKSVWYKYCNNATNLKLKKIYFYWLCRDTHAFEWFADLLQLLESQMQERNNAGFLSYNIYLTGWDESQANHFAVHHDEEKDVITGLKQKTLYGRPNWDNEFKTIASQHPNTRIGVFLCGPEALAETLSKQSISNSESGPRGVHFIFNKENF

On to `N#Cc1ccc(NN2C(C(O)CCc3ccccc3)C=CC3C(=O)N(c4ccccc4)C(=O)C32)cc1` (stereo not given), for which the composite z-score was 0.135 in test [1]; 0.79 in test [6]; 0.194 in test [7]; -0.0047 with Torsin-1A (Homo sapiens) [8]; 0.985 with Torsin-1A (Homo sapiens) [9]; -0.0548 in [10]. This compound also displayed a composite z-score in test [12] of 0.272. Moreover, the z-score in [2] is -0.843 (inactive); in [3], -1.07 (inactive); in [4] it was -0.905 (inactive); in test [5] it was -0.259 (inactive); in [11], -0.487 (inactive); in test [13], 11.9 (active). The z-score in test [14] was 1.44 (inactive); in test [15], 0.712 (inactive); in test [16], -0.864 (inactive); in test [17], 0.843; in [18], -2.47 (inactive); in test [19] it was -3.59 (inactive). The z-score in test [20] was -1.41.
For the compound `CCOC(=O)C1=CC[C@@H](c2ccc(-c3ccc(OCc4ccccc4)cc3)c(OC)c2)N(S(=O)(=O)c2ccc(C)cc2)[C@H]1c1ccccc1`, the composite z-score amounted to 0.0858 in [1]; 1.67 in [6]; 0.119 in test [7]; 0.277 with Torsin-1A (Homo sapiens) [8]; 0.518 with Torsin-1A (Homo sapiens) [9]; 1.15 in test [10]. In test [12], this compound displayed a composite z-score of 0.404. Further, the z-score in test [2] was -2.32 (inactive); in [3], -1.05 (inactive); in test [4], -0.489 (inactive); in test [5] it was 0.1 (inactive); in test [11], -0.0232 (inactive); in test [13], 2.67 (inactive). In addition, the z-score in test [14] was 1.86 (inactive); in [15], 0.487 (inactive); in [16], 1.22 (inactive); in test [17], -0.533; in [18], 1.31 (inactive); in [19] it was 0.643 (inactive). For the same compound, in test [20], the z-score was determined as 0.429.
For `CCOC(=O)C[C@H]1[C@H](OC(=O)Cc2ccc3c(c2)OCO3)[C@@H](NC(=O)c2ccc3ccccc3c2)c2cc(OCCCO)ccc2N1C(=O)Cc1ccc(OC)cc1`, the composite z-score in [1] is -0.0175; in test [6], 0.348; in test [7], 0.386; with Torsin-1A (Homo sapiens) [8], 0.242; in the test with Torsin-1A (Homo sapiens) [9] it was 0.485; in test [10] it was 0.673. The same compound had a composite z-score in test [12] of -0.0626. In addition, the z-score in test [2] is -0.602 (inactive); in [3] it was -0.0536 (inactive); in test [4] it was 4.83 (inactive); in test [5] it was 0.135 (inactive); in [11], 2.54 (inactive); in test [13], 18 (active). The z-score was 2.41 (inactive) in test [14]; -1.47 (inactive) in test [15]; -0.15 (inactive) in test [16]; 2.6 in [17]; -0.629 (inactive) in test [18]; 0.799 (inactive) in test [19]. Moreover, the z-score in test [20] is 1.08.
Regarding `Cc1ccc(N2C(=O)c3ccccc3[C@](C)(C(=O)NCC(C)C)[C@@H]2c2ccc(CO)cc2)nc1`, the composite z-score in test [1] is -0.116; in test [6], -1.12; in test [7], -0.147; with Torsin-1A (Homo sapiens) [8] it was -0.458; with Torsin-1A (Homo sapiens) [9] it was -1.26; in test [10] it was -0.656. The composite z-score in [12] is -0.147. Also, the z-score in test [2] is 0.985 (inactive); in test [3] it was -0.309 (inactive); in test [4] it was -0.0888 (inactive); in test [5] it was -0.002 (inactive); in test [11], -0.262 (inactive); in test [13], 1.84 (inactive). The z-score in [14] was 0.707 (inactive); in [15], 1.26 (inactive); in [16], 0.937 (inactive); in test [17], -0.0528; in test [18] it was 0.253 (inactive); in [19] it was -0.657 (inactive). Moreover, in test [20], the z-score was -1.63.
As for `CCOC(=O)C1=CC[C@@H](c2ccccc2)N(S(=O)(=O)c2ccc(C)cc2)[C@H]1C`, the composite z-score is 0.532 in test [1]; 1.85 in test [6]; -0.153 in test [7]; 1.41 with Torsin-1A (Homo sapiens) [8]; 1.25 in the test with Torsin-1A (Homo sapiens) [9]; 0.747 in test [10]. This compound came in with a composite z-score in [12] of 0.0668. In addition, the z-score in test [2] is -4.32 (inactive); in test [3] it was 0.165 (inactive); in [4] it was -0.0137 (inactive); in test [5], -0.664 (inactive); in [11], -1.29 (inactive); in test [13], 3.28 (inactive). The z-score is 1.03 (inactive) in test [14]; -0.392 (inactive) in [15]; 0.215 (inactive) in test [16]; -0.343 in [17]; 0.21 (inactive) in [18]; -0.291 (inactive) in test [19]. The z-score in test [20] is 0.0997.
